Assay outcomes deposited in PubChem by several laboratories.
In the library only some 3.2% were active in any assay of this set; here they are far more common.
SKN-1 inh = suppressors of acrylamide-induced Pgst-4::GFP reporter in worms, primary screen, SKN-1 inhibitor project, whole organism, uHTS, GFP/RFP fluorescence ratio, strain VP596. C. elegans VP596 Pgst-4::GFP/RFP ratio, 24 h. inhibition, % at 21.8 µM. 360,000 tested, 0.49% active. AID 624304, 2012;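 active = interference check ratio from 0.5 to 1.5 plus GFP to RFP signal ratio inhibition reaching or exceeding a fixed threshold, cut at about 30% in these data, passing the limit was not always enough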
CendR NRP1 mod = modulators of CendR peptide binding to NRP-1, primary screen, biochemical, fluorescence polarization, uHTS; FAM-RPARPAR peptide binding to NRP-1; AID 602438, 2012; inhibition, % at 25 µM; 360,000 tested, 0.85% active;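 active = inhibition or corrected inhibition above about 18%, plus a signal ratio from 0.5 to 1.5, limit read from the data, passing the limit was not always enough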
MEKK2 mut-MEK5 = MEK5 binding signal on mutant MEKK2 PB1, primary screen, biochemical, multiplex bead flow cytometry, Alexa488-MEK5; Alexa488-MEK5 binding to MEKK2 mutant; percent response, % at 10 µM; 290,000 tested, 0.35% active; AID 1530, 2009; in the data active = percent response above about 24%, passing the limit was not always enough
MEKK3 PB1 HTS = modulators of MEKK3-MEK5 PB1 binding, primary screen, biochemical, wildtype MEKK3, multiplex bead flow cytometry, Alexa488-MEK5. bead-based flow cytometry, Alexa488-MEK5 binding to MEKK3; actives lie on both sides; 0 = blocked by unlabeled MEK5, 100 = vehicle. 290,000 tested, 1.4% active. binding response (% of control), % at 10 µM. Mitogen-activated protein kinase kinase kinase 3 (Homo sapiens), Q99759;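 active = binding response more than 3 SD above or below the average of its plate-row segment, actives on both sides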;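 also: Alexa488 bead fluorescence after subtracting the streptavidin-only scavenger bead signal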
Target sequence (Q99759 whole entry, looked up): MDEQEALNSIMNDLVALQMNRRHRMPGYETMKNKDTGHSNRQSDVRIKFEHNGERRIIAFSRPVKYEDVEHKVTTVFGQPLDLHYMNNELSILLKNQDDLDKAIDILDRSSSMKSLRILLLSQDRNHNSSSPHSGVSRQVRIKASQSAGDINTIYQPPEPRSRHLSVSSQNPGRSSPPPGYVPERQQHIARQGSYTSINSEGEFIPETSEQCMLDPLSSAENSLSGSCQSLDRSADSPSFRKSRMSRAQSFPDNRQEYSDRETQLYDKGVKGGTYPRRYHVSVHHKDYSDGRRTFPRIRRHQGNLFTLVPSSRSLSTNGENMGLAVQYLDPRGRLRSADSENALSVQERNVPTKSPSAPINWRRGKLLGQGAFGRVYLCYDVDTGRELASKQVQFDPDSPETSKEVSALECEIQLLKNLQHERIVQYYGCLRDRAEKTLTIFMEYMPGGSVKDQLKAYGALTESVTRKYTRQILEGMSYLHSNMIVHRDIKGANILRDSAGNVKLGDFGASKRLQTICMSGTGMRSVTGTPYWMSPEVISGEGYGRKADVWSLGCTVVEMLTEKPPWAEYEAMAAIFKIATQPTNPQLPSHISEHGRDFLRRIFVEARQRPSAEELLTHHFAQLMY
MEKK2wt PB1 HTS = modulators of MEK5 binding to wildtype MEKK2, primary screen, biochemical, multiplex bead flow cytometry, Alexa488-MEK5. binding response (% of control), % at 10 µM. Alexa488-MEK5 binding to MEKK2 WT; actives lie on both sides. 290,000 tested, 1.1% active; in the data active = binding response below about 67% or above about 130%
Numbers stand for hits.

How did CCOCCCNC(=S)NCCCNc1nc2c(C)cc(C)cc2cc1C#N do in these assays?
SKN-1 inh: inactive; CendR NRP1 mod: inactive; MEKK2 mut-MEK5: inactive; MEKK3 PB1 HTS: inactive; MEKK2wt PB1 HTS: inactive

Results for Clc1cccc(Cc2c(-c3cccc(Cl)c3)nc3ccc(Br)cn23)c1 ?
SKN-1 inh: inactive; CendR NRP1 mod: inactive

Results for CCOC(=O)Nc1nc(-c2ccc(F)cc2F)cs1 ?
SKN-1 inh: 56; CendR NRP1 mod: inactive; MEKK2 mut-MEK5: inactive; MEKK3 PB1 HTS: inactive; MEKK2wt PB1 HTS: inactive

Results for O=C(Nc1ccc(-c2nnc3n2CCCCC3)cc1)c1ccco1 ?
SKN-1 inh: inactive; CendR NRP1 mod: 34; MEKK2 mut-MEK5: inactive; MEKK3 PB1 HTS: inactive; MEKK2wt PB1 HTS: inactive

How did COC(=O)c1ccc(C#Cc2ccccc2)o1 do in these assays?
SKN-1 inh: 37.1; CendR NRP1 mod: inactive; MEKK2 mut-MEK5: inactive; MEKK3 PB1 HTS: inactive; MEKK2wt PB1 HTS: inactive

How did Cc1cccc(C)c1OCCN1CCCC1 do in these assays?
SKN-1 inh: inactive; CendR NRP1 mod: 28; MEKK2 mut-MEK5: inactive; MEKK3 PB1 HTS: inactive; MEKK2wt PB1 HTS: inactive

Results for COc1ccc(S(=O)(=O)N2CCCC2CNC(=O)C(=O)NCc2ccccn2)cc1 (stereo not drawn) ?
SKN-1 inh: inactive; CendR NRP1 mod: inactive

How did Cc1c(C)n(Cc2ccc(F)cc2)c2ccc(C(=O)N3CCN(c4ccccn4)CC3)cc12 do in these assays?
SKN-1 inh: 59; CendR NRP1 mod: inactive; MEKK2 mut-MEK5: inactive; MEKK3 PB1 HTS: inactive; MEKK2wt PB1 HTS: inactive

What do the screens show for `O=C(CCc1ccccn1)NC1CCCc2c1cnn2-c1ccc(F)cc1F` (stereo not drawn)?
SKN-1 inh: inactive; CendR NRP1 mod: inactive; MEKK2 mut-MEK5: inactive; MEKK3 PB1 HTS: inactive; MEKK2wt PB1 HTS: inactive

Results for COc1ccc(-n2cc(CN[C@H]3CCCCNC3=O)c(-c3cccc(F)c3)n2)cc1 ?
SKN-1 inh: inactive; CendR NRP1 mod: inactive; MEKK2 mut-MEK5: inactive; MEKK3 PB1 HTS: inactive; MEKK2wt PB1 HTS: inactive

How did CC1(C)CC(=O)c2cnc(N3CCc4ccccc43)nc2C1 do in these assays?
SKN-1 inh: inactive; CendR NRP1 mod: 27.5; MEKK2 mut-MEK5: inactive; MEKK3 PB1 HTS: inactive; MEKK2wt PB1 HTS: inactive

What do the screens show for `Clc1ccc(N=c2ssnc2Cl)cc1`?
SKN-1 inh: 92; CendR NRP1 mod: inactive; MEKK2 mut-MEK5: inactive; MEKK3 PB1 HTS: inactive; MEKK2wt PB1 HTS: inactive

How did Cc1ccc(SCCNC(=O)CN2C(=O)c3ccccc3S2(=O)=O)cc1 do in these assays?
SKN-1 inh: 37; CendR NRP1 mod: inactive; MEKK2 mut-MEK5: inactive; MEKK3 PB1 HTS: inactive; MEKK2wt PB1 HTS: inactive

What do the screens show for `CSCCC(NC(=O)c1ccc(Cl)cc1Cl)C(=O)NCC(c1cccs1)N(C)C` (stereo not drawn)?
SKN-1 inh: inactive; CendR NRP1 mod: 25.5

Results for COCCNc1nc(NCc2cc(-c3ccc(OC)cc3)no2)c2sccc2n1 ?
SKN-1 inh: inactive; CendR NRP1 mod: inactive

How did COC(=O)N/N=C/c1cc(N=Nc2ccccc2)ccc1O do in these assays?
SKN-1 inh: inactive; CendR NRP1 mod: inactive; MEKK2 mut-MEK5: inactive; MEKK3 PB1 HTS: inactive; MEKK2wt PB1 HTS: inactive

Results for Cc1ccc(NC(=O)CSc2nc(C)c(Cc3ccccc3)c(=O)[nH]2)cc1C ?
SKN-1 inh: inactive; CendR NRP1 mod: inactive; MEKK2 mut-MEK5: inactive; MEKK3 PB1 HTS: inactive; MEKK2wt PB1 HTS: 26.0

What do the screens show for `COc1ccc(C(=O)NNC(=O)C(=O)NC2CCCCC2)cc1`?
SKN-1 inh: inactive; CendR NRP1 mod: inactive; MEKK2 mut-MEK5: inactive; MEKK3 PB1 HTS: inactive; MEKK2wt PB1 HTS: inactive

What do the screens show for `O=C(COC(=O)Cc1ccc(Cl)cc1Cl)NCCC1=CCCCC1`?
SKN-1 inh: inactive; CendR NRP1 mod: inactive; MEKK2 mut-MEK5: inactive; MEKK3 PB1 HTS: inactive; MEKK2wt PB1 HTS: inactive

Results for COC(=O)Cc1c(C)c2ccc(OCC(=O)N(C)C3CCS(=O)(=O)C3)cc2oc1=O (stereo not drawn) ?
SKN-1 inh: inactive; CendR NRP1 mod: inactive; MEKK2 mut-MEK5: inactive; MEKK3 PB1 HTS: inactive; MEKK2wt PB1 HTS: inactive

How did CCN(CC)c1ccc(/C=C2\C(=O)c3ccc(C(=O)O)cc3C2=O)cc1 do in these assays?
SKN-1 inh: 36; CendR NRP1 mod: inactive; MEKK2 mut-MEK5: inactive; MEKK3 PB1 HTS: inactive; MEKK2wt PB1 HTS: inactive

Results for CCOC(=O)c1c(NC(=O)COC(=O)Cn2cnc3ccccc32)sc2c1CCC(C)C2 (stereo not drawn) ?
SKN-1 inh: inactive; CendR NRP1 mod: 33; MEKK2 mut-MEK5: inactive; MEKK3 PB1 HTS: inactive; MEKK2wt PB1 HTS: inactive

What do the screens show for `CCN(CC)CCN(C(=O)c1ccc2c(c1)CCCC2)c1nc2ccc(OC)cc2s1`?
SKN-1 inh: inactive; CendR NRP1 mod: inactive; MEKK2 mut-MEK5: inactive; MEKK3 PB1 HTS: inactive; MEKK2wt PB1 HTS: inactive

How did O=C(NCCCN1CCCC1=O)C1CCC(CNS(=O)(=O)c2ccc(Cl)cc2)CC1 (stereo not drawn) do in these assays?
SKN-1 inh: inactive; CendR NRP1 mod: inactive; MEKK2 mut-MEK5: inactive; MEKK3 PB1 HTS: inactive; MEKK2wt PB1 HTS: inactive

Results for COc1cccc(NC(=O)COc2ccccc2C(N)=O)c1 ?
SKN-1 inh: inactive; CendR NRP1 mod: 32.1; MEKK2 mut-MEK5: inactive; MEKK3 PB1 HTS: inactive; MEKK2wt PB1 HTS: inactive

Results for CC(C)C(Nc1ccc(S(=O)(=O)N2CCOCC2)cc1[N+](=O)[O-])C(=O)O (stereo not drawn) ?
SKN-1 inh: inactive; CendR NRP1 mod: 28; MEKK2 mut-MEK5: inactive; MEKK3 PB1 HTS: inactive; MEKK2wt PB1 HTS: inactive

What do the screens show for `Clc1ccc(-c2csc(N3CCSCC3)n2)cc1`?
SKN-1 inh: 50; CendR NRP1 mod: inactive; MEKK2 mut-MEK5: inactive; MEKK3 PB1 HTS: inactive; MEKK2wt PB1 HTS: inactive

How did COc1ccc(C(C)(O)c2nc(-c3cccc(NC(C)=O)c3)cs2)cc1 (stereo not drawn) do in these assays?
SKN-1 inh: inactive; CendR NRP1 mod: inactive

What do the screens show for `COc1cccc(CCN2CCC(CNS(=O)(=O)c3cc(-c4cc(C)no4)ccc3C)CC2)c1`?
SKN-1 inh: inactive; CendR NRP1 mod: inactive; MEKK2 mut-MEK5: inactive; MEKK3 PB1 HTS: inactive; MEKK2wt PB1 HTS: 140.0

Results for CSCC[C@H](NC(=O)OC(C)(C)C)c1nnc(SCc2cccc(F)c2)o1 ?
SKN-1 inh: inactive; CendR NRP1 mod: inactive; MEKK2 mut-MEK5: inactive; MEKK3 PB1 HTS: inactive; MEKK2wt PB1 HTS: inactive

What do the screens show for `OCC1CCCN(C(=S)Nc2ccc(Nc3ccccc3)cc2)C1` (stereo not drawn)?
SKN-1 inh: inactive; CendR NRP1 mod: 33; MEKK2 mut-MEK5: inactive; MEKK3 PB1 HTS: inactive; MEKK2wt PB1 HTS: inactive

Results for CCN(C(=O)CSc1n[nH]c(-c2ccc(OC)cc2)n1)c1c(N)n(Cc2ccccc2)c(=O)[nH]c1=O ?
SKN-1 inh: inactive; CendR NRP1 mod: inactive

What do the screens show for `COCCCn1cnc2c(c1=O)c1nc3ccccc3nc1n2CCc1ccccc1`?
SKN-1 inh: 36; CendR NRP1 mod: inactive
